Laboratory results taken from PubChem BioAssay AID1159580 (chemical genetic matrix, 2015).
Where “and” joins values, the source holds several entries; their conditions need not be identical. Equal values may be shown once. Among all 5,500 compounds or so, about 2,000 (36%) were called active. Not shown: some 18% with an inconclusive outcome. Rule as the data show it: active = normalized growth mostly below about 0.91 (no sharp cut-off); inconclusive = no clear call, values can overlap the other calls; inactive = mostly above about 0.92. Some of the results follow.

Assay: chemical genetic growth profiling, strain panel (AID 1159580);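 also: tested at 20 µM; growth read once vehicle control cultures reached saturation at 30 °C; 1 = growth at the plate median or of vehicle wells; lower values mean less growth of the strain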
Details: S. cerevisiae deletion strains, growth OD

Measured: normalized growth

NS(=O)(=O)c1cc2c(cc1Cl)NC(C1CC3C=CC1C3)NS2(=O)=O (stereo unspecified)
inactive: locus YAL013W, strain DEP1, active compounds read low 1 | locus YAL021C, strain ccr4, active compounds read low 1 | locus YAL026C, strain drs2, active compounds read low 0.99 | locus YAL030W, strain snc1, active compounds read low 0.99 | locus YAL040C, strain CLN3, active compounds read low 0.979 | locus YBL061C, strain skt5, active compounds read low 1 | locus YBR009C, strain hhf1, active compounds read low 0.982 | locus YBR021W, strain FUR4, active compounds read low 1.03 | locus YBR023C, strain chs3, active compounds read low 0.991 | locus YBR171W, strain sec66, active compounds read low 0.981 | locus YBR229C, strain ROT2, active compounds read low 0.96 | locus YBR231C, strain swc5, active compounds read low 0.989 | locus YBR279W, strain paf1, active compounds read low 0.996 | locus YCL011C, strain gbp2, active compounds read low 0.989 | locus YCL016C, strain dcc1, active compounds read low 0.995 | locus YCL029C, strain bik1, active compounds read low 0.941 | locus YCL061C, strain MRC1 (second series), active compounds read low 0.99 | locus YCL061C, strain MRC1, active compounds read low 0.991 | locus YCL069W, strain vba3, active compounds read low 0.997 | locus YCR088W, strain abp1, active compounds read low 0.991 | locus YDL005C, strain med2, active compounds read low 0.983 | locus YDL035C, strain GPR1, active compounds read low 1.01 | locus YDL040C, strain nat1, active compounds read low 0.994 | locus YDL074C, strain BRE1, active compounds read low 1.01 | locus YDL101C, strain DUN1, active compounds read low 0.967 | locus YDL134C, strain PPH21, active compounds read low 0.99 | locus YDL185W, strain tfp1, active compounds read low 0.959 | locus YDL192W, strain arf1, active compounds read low 0.992 | locus YDR001C, strain nth1, active compounds read low 0.985 | locus YDR069C, strain doa4, active compounds read low 1.01 | locus YDR101C, strain arx1, active compounds read low 1 | locus YDR137W, strain rgp1, active compounds read low 1.01 | locus YDR150W, strain NUM1, active compounds read low 0.981 and 1 | locus YDR159W, strain sac3, active compounds read low 0.987 | locus YDR162C, strain NBP2, active compounds read low 0.911 | locus YDR195W, strain ref2 0.963 | locus YDR297W, strain sur2, active compounds read low 0.991 | locus YDR318W, strain mcm21, active compounds read low 1.02 | locus YDR334W, strain swr1, active compounds read low 0.995 | locus YDR335W, strain msn5, active compounds read low 0.991 | locus YDR363W, strain ESC2, active compounds read low 0.956 | locus YDR388W, active compounds read low 1 | locus YDR392W, strain spt3, active compounds read low 0.924 | locus YDR502C, strain sam2, active compounds read low 0.978 | locus YEL003W, strain gim4, active compounds read low 0.997 | locus YEL037C, strain rad23, active compounds read low 0.999 | locus YEL061C, strain CIN8 (second series), active compounds read low 0.984 | locus YEL061C, strain CIN8, active compounds read low 0.989 | locus YER002W, strain NOP16, active compounds read low 0.987 | locus YER015W, strain faa2, active compounds read low 0.994 | locus YER016W, strain bim1, active compounds read low 0.994 | locus YER110C, active compounds read low 0.937 | locus YER111C, strain swi4, active compounds read low 0.98 | locus YER155C, strain BEM2 (second series), active compounds read low 0.974 | locus YER155C, strain BEM2, active compounds read low 0.988 | locus YER167W, strain BCK2, active compounds read low 1.04 | locus YFR010W, strain ubp6, active compounds read low 0.988 | locus YGL078C, strain dbp3, active compounds read low 0.986 | locus YGL086W, strain mad1, active compounds read low 1.03 | locus YGL167C, strain pmr1, active compounds read low 0.987 | locus YGL173C, strain kem1, active compounds read low 0.994 | locus YGL227W, strain vid30, active compounds read low 0.978 | locus YGL240W, strain doc1, active compounds read low 0.977 | locus YGL248W, strain PDE1, active compounds read low 0.979 | locus YGL253W, strain hxk2, active compounds read low 0.995 | locus YGR078C, strain PAC10, active compounds read low 1.01 | locus YGR135W, strain pre9, active compounds read low 0.987 | locus YGR229C, strain SMI1, active compounds read low 0.998 | locus YGR252W, strain gcn5, active compounds read low 1.07 | locus YHR013C, strain ard1, active compounds read low 0.962 | locus YHR027C, strain rpn1, active compounds read low 0.993 | locus YHR030C, strain SLT2, active compounds read low 1 and 1.02 | locus YHR079C, strain IRE1 (second series), active compounds read low 1.01 | locus YHR079C, strain IRE1, active compounds read low 1.02 | locus YHR094C, strain hxt1, active compounds read low 0.998 | locus YHR129C, strain ARP1, active compounds read low 0.994 | locus YHR142W, strain chs7, active compounds read low 1 | locus YHR200W, strain rpn10, active compounds read low 0.997 | locus YIL066C, strain RNR3, active compounds read low 0.989 | locus YIL073C, strain SPO22, active compounds read low 1.08 | locus YIL125W, strain kgd1, active compounds read low 0.992 | locus YIR030C, strain dcg1, active compounds read low 0.984 | locus YJL092W, strain hpr5, active compounds read low 0.99 | locus YJL095W, strain BCK1 (second series), active compounds read low 0.99 | locus YJL095W, strain BCK1, active compounds read low 1.01 and 1.06 | locus YJL115W, strain asf1, active compounds read low 0.997 | locus YJL129C, strain trk1, active compounds read low 0.986 | locus YJL134W, strain LCB3, active compounds read low 0.984 | locus YJL154C, strain vps35, active compounds read low 0.988 | locus YJL164C, strain tpk1, active compounds read low 0.997 | locus YJL166W, strain qcr8, active compounds read low 0.997 | locus YJL168C, strain set2, active compounds read low 0.992 | locus YJL187C, strain SWE1 (second series), active compounds read low 0.975 | locus YJL187C, strain SWE1, active compounds read low 0.989 | locus YJR043C, strain POL32, active compounds read low 1.06 | locus YJR066W, strain TOR1, active compounds read low 0.976
